Source: the supplement of paper PMC10412459
Where a name gives a salt, the structure may show the parent alone.

System: K562 SF3B1 K700E vs K562 SF3B1 WT
Assay: surviving fraction ratio K562 SF3B1 K700E / K562 SF3B1 WT (each relative to DMSO); higher = less selective killing of SF3B1 K700E cells
Details: 5 days
In short: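 Isogenic K562 cells carrying an engineered SF3B1 hotspot allele and matched SF3B1 wild-type cells were screened against an in-house 80-compound library in 384-well plates. Plates were seeded at 250 cells per well, and compounds were added 24 h later at 0.5, 1, 5, 10, 50, 100, 500 and 1,000 nM, with continuous culture for 5 d. Viability was read by CellTiter-Glo. The value is the mutant-to-wild-type ratio of surviving fractions, each normalised to DMSO.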

Structure (SMILES)	surviving fraction ratio K562 SF3B1 K700E / K562 SF3B1 WT (0.5nM)	surviving fraction ratio K562 SF3B1 K700E / K562 SF3B1 WT (1nM)	surviving fraction ratio K562 SF3B1 K700E / K562 SF3B1 WT (5nM)	surviving fraction ratio K562 SF3B1 K700E / K562 SF3B1 WT (10nM)	surviving fraction ratio K562 SF3B1 K700E / K562 SF3B1 WT (50nM)	surviving fraction ratio K562 SF3B1 K700E / K562 SF3B1 WT (100nM)	surviving fraction ratio K562 SF3B1 K700E / K562 SF3B1 WT (500nM)	surviving fraction ratio K562 SF3B1 K700E / K562 SF3B1 WT (1000nM)	surviving fraction ratio K562 SF3B1 K700E / K562 SF3B1 WT (0.2nM)	surviving fraction ratio K562 SF3B1 K700E / K562 SF3B1 WT (0.4nM)	surviving fraction ratio K562 SF3B1 K700E / K562 SF3B1 WT (2nM)	surviving fraction ratio K562 SF3B1 K700E / K562 SF3B1 WT (4nM)	surviving fraction ratio K562 SF3B1 K700E / K562 SF3B1 WT (20nM)	surviving fraction ratio K562 SF3B1 K700E / K562 SF3B1 WT (40nM)	surviving fraction ratio K562 SF3B1 K700E / K562 SF3B1 WT (200nM)	surviving fraction ratio K562 SF3B1 K700E / K562 SF3B1 WT (400nM)
Nc1nc(=S)c2[nH]cnc2[nH]1 [6-thioguanine]	0.927	0.836	0.914	0.819	0.78	0.792	0.828	0.777	–	–	–	–	–	–	–	–
Oc1ccc(/C=C/c2cc(O)cc(O)c2)cc1 [resveratrol]	0.896	0.898	0.856	0.905	1	1.24	0.916	1.28	–	–	–	–	–	–	–	–
COc1cccc2c1C(=O)c1c(O)c3c(c(O)c1C2=O)C[C@@](O)(C(=O)CO)C[C@@H]3O[C@H]1C[C@H](N)[C@H](O)[C@H](C)O1 [doxorubicin.HCl]	0.974	1.04	0.718	1.07	1.11	0.446	1.24	2.24	–	–	–	–	–	–	–	–
C=CC(=O)Nc1cc2c(Nc3ccc(F)c(Cl)c3)ncnc2cc1OCCCN1CCOCC1 [canertinib]	0.814	0.878	0.921	0.888	0.721	0.79	0.72	0.639	–	–	–	–	–	–	–	–
COc1cc2c(Oc3ccc(NC(=O)C4(C(=O)Nc5ccc(F)cc5)CC4)cc3F)ccnc2cc1OCCCN1CCOCC1 [Foretinib]	0.742	0.75	0.797	0.729	0.775	0.561	1.02	0.913	–	–	–	–	–	–	–	–
C[C@@H]1CN(CC(=O)Nc2ccc3c(c2)Cc2cccc(-c4cc(=O)cc(N5CCOCC5)o4)c2S3)C[C@H](C)O1	0.976	1.04	0.887	0.896	1.08	0.96	0.878	0.865	–	–	–	–	–	–	–	–
C#Cc1cccc(Nc2ncnc3cc(OCCOC)c(OCCOC)cc23)c1 [erlotinib]	0.882	0.743	0.852	0.843	0.692	0.788	0.811	0.712	–	–	–	–	–	–	–	–
CN1CC[C@H](c2c(O)cc(O)c3c(=O)cc(-c4ccccc4Cl)oc23)[C@H](O)C1 [Flavopiridol]	0.8	0.83	0.793	0.847	0.916	0.929	1.89	2.25	–	–	–	–	–	–	–	–
COc1cc2nccc(Oc3ccc(NC(=O)C4(C(=O)Nc5ccc(F)cc5)CC4)cc3)c2cc1OC [Cabozantinib]	0.718	0.805	0.831	0.71	0.733	0.704	0.503	0.686	–	–	–	–	–	–	–	–
Cc1cn(-c2cc(NC(=O)c3ccc(C)c(Nc4nccc(-c5cccnc5)n4)c3)cc(C(F)(F)F)c2)cn1 [nilotinib]	0.834	0.742	0.537	0.816	1.47	1.48	1.53	1.51	–	–	–	–	–	–	–	–
C[C@H](CN(C)C)Oc1nc(Nc2cc3cccc(Cl)c3cn2)cnc1C#N	0.863	0.781	0.786	0.781	0.826	0.784	0.497	0.442	–	–	–	–	–	–	–	–
O=C(NOCC1CC1)c1ccc(F)c(F)c1Nc1ccc(I)cc1Cl	1.29	0.978	1.08	0.818	1.3	0.822	0.921	0.944	–	–	–	–	–	–	–	–
COc1cc2ncnc(Nc3ccc(F)c(Cl)c3)c2cc1OCCCN1CCOCC1 [gefitinib]	0.645	0.787	0.848	0.768	0.792	0.802	0.781	0.907	–	–	–	–	–	–	–	–
O=C1NC(=NCc2cccs2)S/C1=C\c1ccc2ncccc2c1	–	–	–	–	–	–	–	–	0.909	0.855	0.878	0.842	1.02	0.921	0.844	0.909
COc1cc2ncnc(Nc3ccc(F)c(Cl)c3)c2cc1NC(=O)/C=C/CN1CCCCC1	0.911	0.948	0.89	0.805	0.886	0.945	0.756	0.642	–	–	–	–	–	–	–	–
CNC(=O)c1cc(Oc2ccc(NC(=O)Nc3ccc(Cl)c(C(F)(F)F)c3)cc2)ccn1 [sorafenib]	0.8	0.973	0.87	0.956	0.915	1	0.887	0.973	–	–	–	–	–	–	–	–
Cc1nc(Nc2n[nH]c3c2CN(C(=O)N[C@H](CN(C)C)c2ccccc2)C3(C)C)c2sccc2n1	0.912	0.858	1.09	1.34	1.76	1.69	1.98	1.69	–	–	–	–	–	–	–	–
O=C(O)C1(C(=O)O)CCC1.[NH2-].[NH2-].[Pt+2] [carboplatin]	0.765	0.799	0.905	0.829	0.917	0.764	0.917	0.762	–	–	–	–	–	–	–	–
COc1cc([C@@H]2c3cc4c(cc3[C@@H](O[C@@H]3O[C@@H]5CO[C@@H](C)O[C@H]5[C@H](O)[C@H]3O)[C@H]3COC(=O)[C@H]23)OCO4)cc(OC)c1O [etoposide]	0.966	0.974	0.905	0.771	0.842	1.01	1.72	1.51	–	–	–	–	–	–	–	–
CC1(C)CC(=O)c2c(C(F)(F)F)nn(-c3ccc(C(N)=O)c(N[C@H]4CC[C@H](OC(=O)CN)CC4)c3)c2C1	0.983	0.972	0.763	0.719	1.18	2.16	1.09	1.16	–	–	–	–	–	–	–	–
CN1CCN(c2nc(C3=C(c4c[nH]c5ccccc45)C(=O)NC3=O)c3ccccc3n2)CC1 [Sotrastaurin/AEB071]	0.816	0.804	0.847	0.854	0.889	0.979	0.955	0.896	–	–	–	–	–	–	–	–
Cc1nc(Nc2ncc(C(=O)Nc3c(C)cccc3Cl)s2)cc(N2CCN(CCO)CC2)n1 [dasatinib]	1.18	2.2	1.86	1.39	1.23	1.42	1.72	1.65	–	–	–	–	–	–	–	–
NC1(c2ccc(-c3nc4ccn5c(=O)[nH]nc5c4cc3-c3ccccc3)cc2)CCC1	0.882	0.849	0.841	0.686	0.61	0.706	0.654	0.626	–	–	–	–	–	–	–	–
CCc1cc(Nc2nccc(-c3c(-c4ccc(OC)c(C(=O)Nc5c(F)cccc5F)c4)nc4ccccn34)n2)c(OC)cc1N1CCC(N2CCN(S(C)(=O)=O)CC2)CC1	0.969	0.921	0.92	0.907	0.817	0.805	0.824	0.842	–	–	–	–	–	–	–	–
CC(=O)O[C@H]1C(=O)[C@@]2(C)[C@H]([C@H](OC(=O)c3ccccc3)[C@]3(O)C[C@H](OC(=O)[C@H](O)[C@@H](NC(=O)c4ccccc4)c4ccccc4)C(C)=C1C3(C)C)[C@]1(OC(C)=O)CO[C@@H]1C[C@@H]2O [paclitaxel]	0.866	0.99	0.864	1.42	2.44	2.46	3	2.44	–	–	–	–	–	–	–	–
